Screening results (PubChem BioAssay)
The list is not random: actives were taken first. Their share in the collection is about 6.8%.
MCF10A rerep = inducers of DNA re-replication in MCF 10A breast cells. MCF 10A DNA re-replication, Hoechst nuclear intensity, 48 h. Potency, µM (doses to about 46.1 µM), inactives show at the top dose activity, positive = re-replication, hits mostly activators. actives 2.9% (n = 350,000). AID 624296; further: % of control where 0% means no effect; nearly all actives have a fitted effect of over 50% in size
PTAP TSG101 blk = blocks PTAP/TSG101 interaction to inhibit HIV-1 budding | Fluorescence polarization, FITC-PTAP peptide / Tsg101 binding | Potency, µM (doses to about 115 µM), without a hit: at the top dose activity change, negative = inhibition, hits mostly inhibitors | 340,000 tested, under 10 active; active means well fitted inhibition curve with a large enough effect in the main read-out, with a control signal flat, not every such curve was filed as active; inconclusive means small, poorly fitted or top-dose-only effect, or effect the other way, or a change in a side signal; inactive means no such curve, though single readings can be large or run the other way; further: % of control where 0% means no effect
Target sequence (Q99816 whole entry, looked up): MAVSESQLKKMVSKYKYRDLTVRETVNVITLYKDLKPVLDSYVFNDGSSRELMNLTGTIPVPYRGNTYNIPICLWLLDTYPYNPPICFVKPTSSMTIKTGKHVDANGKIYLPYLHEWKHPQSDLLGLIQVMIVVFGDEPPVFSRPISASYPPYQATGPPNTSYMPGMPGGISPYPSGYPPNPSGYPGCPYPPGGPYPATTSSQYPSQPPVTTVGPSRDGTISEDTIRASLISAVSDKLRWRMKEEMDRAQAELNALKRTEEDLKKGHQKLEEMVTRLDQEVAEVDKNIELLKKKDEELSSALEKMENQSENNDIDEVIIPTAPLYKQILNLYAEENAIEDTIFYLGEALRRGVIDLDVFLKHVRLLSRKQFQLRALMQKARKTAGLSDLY
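Tsg101 binding domain (10 uM final) was mixed with compound and a FITC-labeled PTAP peptide (50 nM final) in HEPES pH 7.5 buffer with NaCl, Tween 20, EDTA and TCEP; fluorescence polarization was read after 20 min at r.t.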
KB-3-1 cytotox = kills parental KB-3-1 adenocarcinoma cells. KB-3-1 viability, CellTiter-Glo ATP luminescence, 72 h. Potency, µM (doses to about 46.1 µM), hits mostly cytotoxic. actives 1.4% (n = 400,000); further: on the % scale 0 is the no-effect control and ±100 the full control effect; nearly all actives have a fitted effect of over 60% in size
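KB-3-1 cells, DMEM (no phenol red) + 10% FBS; compound by pin transfer, 72 h, 37 °C. Readout: CellTiter-Glo luminescence after 10 min. Data normalized, curve-fitted.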
SW480 rereplic = DNA re-replication induction in SW480 cells. SW480 DNA re-replication, Hoechst DNA content imaging, 48 h. Potency, µM (series often up to 46.1 µM), without a hit: top-dose re-replication activation, hits mostly activators. actives 1.8% (n = 340,000). AID 624297; further: % of control where 0% means no effect; nearly all actives have a fitted effect of over 55% in size
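First, 250 cells per well were seeded. Next, compound or vehicle (23 nL) was pinned in, plates sat 48 hr at 37 C. Finally Hoechst was added for 40 min before fluorescence scanning.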
KB-V1 MDR tox = kills drug-selected multidrug resistant KB-V1 cells | KB-V1 MDR cells viability, CellTiter-Glo, 72 h | Potency, µM (highest dose often 46.1 µM), hits mostly cytotoxic | actives 3.4% (n = 400,000) | AID 1347076; further: on the % scale 0 is the no-effect control and ±100 the full control effect; nearly all actives have a fitted effect of over 60% in size
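Cells of the MDR subline KB-V1 are plated, dosed with compound at multiple concentrations, and incubated 72 h at 37 degrees C; CellTiter-Glo is then added and luminescence read after 10 min.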
PINK1 modulator = PINK1 expression modulation. PINK1 immunofluorescence, high-content cytometry, 24 h. AID 624263. actives 0.2% (n = 410,000). Potency, µM (top dose mostly 76.6 µM), for the others: at the highest dose activation (PINK1 increase), most hits filed as activators; active means well fitted activation curve with a large enough effect; inconclusive means small, poorly fitted or top-dose-only effect; cell line not stated here; further: % of control where 0% means no effect; nearly all actives have a fitted effect of over 65% in size
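A stable cell line was treated with compounds at 5 concentrations for 24 hours, with CCCP as control. PINK1 levels and mitochondrial localization were measured by immunofluorescence with mitochondrial, cell and nuclear markers after fixation, read by laser-scanning cytometry.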
Numbers without * were called inactive; i = inactive; ? = inconclusive; . = no result given; ! = a repeat was not active; [ ] = remark or other dose. Unless noted, the call rests on the fitted dose curve; in most records, active means well fitted curve in the direction sought with a large enough effect; inconclusive means small, poorly fitted or top-dose-only effect, or another doubt; inactive means no such curve, though single readings can be large; an effect the other way counts as inactive or inconclusive. Potency means the concentration at half of the fitted maximal effect.

SMILES | MCF10A rerep | PTAP TSG101 blk | KB-3-1 cytotox | SW480 rereplic | KB-V1 MDR tox | PINK1 modulator
O=C(CSc1nc2c(c(=O)[nH]1)CCCC2)Nc1ccccc1C(F)(F)F | . | . | i | . | i | 0%
COc1cc(Cl)cc2c1Sc1ccccc1/C2=C/CCN(C)C | ? | -6% | ? | ? | ? | 1%
Cn1c(=NC(=O)CN2C(=O)C3CC=CCC3C2=O)sc2ccccc21 (stereo not drawn) | 8% | -2% | i | -1% | 5.2µM*! | -3%
c1ccc(-c2cn3nc(-c4ccccc4)c(-c4ccccc4)nc3n2)cc1 | 7.3µM* | ? | i | 9.2µM* | 13µM* | -1%
CCN1CCN(Cc2ccc(NC(=O)c3ccc(C)c(NC(=O)c4nccn4C)c3)cc2C(F)(F)F)CC1 | -7% | 0% | i | -1%[9.22 µM] | i | -1%
CN(C)/C=C/C(=O)c1cnc(-c2cccc(Cl)c2)s1 | 0.65µM* | -5% | i | -1% | i | 2%
Cc1c(C(=O)NCC2COc3ccccc3O2)oc2ccc(S(=O)(=O)N3CCOCC3)cc12 (stereo not drawn) | ? | 13% | ? | 0% | 2.3µM* | 0%
COc1ccc(N2CC(C(=O)N/N=C/c3ccc([N+](=O)[O-])cc3)CC2=O)cc1 (stereo not drawn) | 15% | -3% | i | -8% | i | 0%
Nc1c(C(=O)Nc2ccc(S(=O)(=O)N3CCCC3)cc2)sc2nc3ccc(OC(F)(F)F)cc3cc12 | ? | ? | 15µM* | 15% | ? | ?
Cn1c(C=O)c(-c2ccc3c(c2)OCCO3)c2ccccc21 | 16µM* | 0% | i | 4% | i | 2%
COC(=O)c1sc(-c2ccccc2)cc1NC(=O)c1cccc(F)c1 | . | . | i | . | i | 1%
Cc1nc(S(=O)(=O)N(C)c2ccccc2)c(C#N)c(C)c1Cl | ? | -10% | ? | 9.2µM* | i | -2%
COc1ccc(OC)c(NC(=O)CN2CCC(C(=O)c3ccc(C)cc3)CC2)c1 | 18µM* | -5% | ? | 3% | 8.2µM* | 1%[38.3 µM]
Oc1ccc(/C=C/c2ccc3ccccc3n2)cc1 | ? | 1% | ? | 18µM* | i | 3%
COc1cccc(-c2cc(C(=O)Nc3ccccc3)c3ccccc3n2)c1 | ? | -3% | i | 6% | ? | 8%
Cc1nc2ccccc2c(=O)n1-c1ccc(NC(=O)c2cccc([N+](=O)[O-])c2)cc1 | . | . | i | . | i | 0%
COc1ccc(S(=O)(=O)Oc2cccc(/C=N/N=C3/NC(=O)C(CC(=O)O)S3)c2)cc1 (stereo not drawn) | -17% | -5% | i | 6.5µM* | i | 2%
CCOc1ccc(S(=O)(=O)NCc2ccncc2)cc1NC(=O)c1ccccc1 | ? | -4% | 0.58µM* | 1% | ? | 0%
COc1ccc(C2c3[nH]c4ccccc4c3CCN2C(=O)c2ccc(=O)n(C)n2)c(F)c1 (stereo not drawn) | -15% | 1% | i | 1% | i | 8%
C=CC[C@@H](CC(=O)N(CCO)Cc1ccccc1)C(=O)N[C@@H](COC(=O)[C@@H](CC=C)CC(=O)OC(C)(C)C)Cc1c[nH]c2ccccc12 | ? | . | ? | 3% | i | -1%
COc1ccc(-n2c(-c3ccccc3F)nc3c(cnn3-c3ccc(C)cc3)c2=O)cc1 | . | . | . | . | . | 4%
CC(=O)Nc1ccc(NC(=O)c2cc3sccc3n2Cc2ccc(Cl)cc2)cc1 | . | . | i | . | i | 13%
Cc1cc(C)c(C#N)c(SCC(=O)C2CC2)n1 | ? | -2% | i | 21µM* | i | 0%
COC(=O)CN1C(=S)N(Cc2ccccc2)C(=O)C1CC(=O)Nc1ccc(Br)cc1 (stereo not drawn) | 18µM* | -1% | i | ? | i | ?
O=C(Nc1cccc(F)c1)c1ccc(Cn2cc([N+](=O)[O-])cn2)o1 | -1% | 1% | i | 3% | 13µM* | 1%
SMILES | MCF10A rerep | PTAP TSG101 blk | KB-3-1 cytotox | SW480 rereplic | KB-V1 MDR tox | PINK1 modulator
CN(C(=O)CC(=O)Nc1ccc2nc3n(c(=O)c2c1)CCCCC3)c1ccccc1F | . | . | i | . | i | -1%
CCOC(=O)[C@]12CCC=C1N(Cc1cccc3ccccc13)C(=O)[C@H](CC(=O)NCc1cccc3ccccc13)C2 | . | . | i | . | ? | 0%
O=C(N/N=C1\CCc2ccccc21)c1ccccc1O | -7% | 1% | i | 2% | 21µM* | 0%
Cc1ccc(C)c(OCC(=O)O/N=C(\N)c2ccccn2)c1 | 10µM* | -6% | i | -5% | i | 0%
CCOC(=O)c1sc(-c2ccc(C(F)(F)F)cc2)nc1O | 16µM* | -6% | i | 16µM* | i | 3%
N#CC1=C(N)CCC1 | . | . | i | . | i | 6%
Cc1nn(Cc2ccccc2)c(Cl)c1C(=O)NCc1ccc(C)n1C | -1% | -6% | i | 0% | 15µM* | -2%
Oc1ccc(-c2csc(-c3cccnc3)n2)cc1O | -16% | -3% | ? | ? | ? | -4%
COC(=O)c1ccc(/C=C(\C#N)C(=O)NC(C)c2ccccc2)cc1 (stereo not drawn) | 18µM* | -9% | ? | ? | i | -1%
O=C(CSCc1ccccc1)N1CCN(c2ccc(F)cc2)CC1 | 26µM* | -6% | i | 1% | ? | .
COc1ccc(-n2cccc2/C=C/[N+](=O)[O-])cc1 | 15µM* | 1% | ? | 23µM* | ? | -3%
Cc1ccc2nc3ccc(N4CCCCCCC4)nn3c(=O)c2c1 | ? | -7% | i | 2% | ? | -1%
CCc1cc(=O)[nH]c(SCc2nc(-c3ccccc3)no2)n1 | . | . | . | . | . | 2%
Cc1ccc(NC(=O)Cc2ccc(-n3c(C)nc4cccnc43)cc2)c(Cl)c1 | . | . | 18µM* | . | 5.8µM* | 0%
CCC(=O)Nc1cccc(C(=O)/C=C/c2ccc(F)cc2)c1 | ? | -12% | ? | 10µM* | i | -3%
COc1cccc(CNC(=O)c2c(OC)cc(=O)n3c2CCN(C(=O)c2cc(F)cc(F)c2)CC3)c1 | . | . | . | . | . | 0%
COc1cc(S(=O)(=O)Nc2cccnc2)ccc1F | 0% | -4% | i | -10% | i | -1%
